Test results published in paper PMC7862700, “An all-to-all approach to the identification of sequence-specific readers for epigenetic DNA modifications on cytosine”.

Tests used:
Test in all cases: DAPPL (digital affinity profiling via proximity ligation, sequencing); 10 mM Tris-HCl pH 7.5, 50 mM NaCl, 1 mM DTT, 4% glycerol, room temperature, 30 min; GST-TFs on glutathione beads, 16-mer random dsDNA library, 0.1% formaldehyde crosslink after washing; high values mean tight binding
[1] = molecular target: T1, FEV (Homo sapiens, UniProt Q99581 1-238); settings: protein: recombinant; tags: N-terminal GST; dsDNA, one strand shown
T1 sequence: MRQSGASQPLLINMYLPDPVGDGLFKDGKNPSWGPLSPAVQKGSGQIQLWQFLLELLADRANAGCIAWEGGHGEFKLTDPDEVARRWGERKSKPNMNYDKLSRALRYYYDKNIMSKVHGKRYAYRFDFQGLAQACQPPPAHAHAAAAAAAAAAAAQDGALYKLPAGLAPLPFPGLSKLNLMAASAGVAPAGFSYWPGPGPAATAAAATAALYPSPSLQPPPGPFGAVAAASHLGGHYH
Procedure, shortened: (§1)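 Beads coated with glutathione captured GST-fused human transcription factors that had been expressed in yeast, and the factors were then given DNA barcodes and pooled with a tag-only sample. The pools were incubated with 200 nmole of a random double-stranded 16-mer DNA library in Tris/NaCl/DTT/glycerol buffer for 30 min at room temperature, washed, crosslinked with 0.1% formaldehyde and proximity-ligated with BsaI/T4 ligase at 37 °C for 1 h. PCR amplification and Illumina NextSeq500 sequencing came last. Binding signal is each hexamer's read frequency for a factor divided by its frequency for the tag-only sample.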

[2] = molecular target: ETV5 (Homo sapiens, UniProt P41161 1-510); settings: protein: recombinant; tags: N-terminal GST; dsDNA, one strand shown
Chain of ETV5 (P41161 whole entry): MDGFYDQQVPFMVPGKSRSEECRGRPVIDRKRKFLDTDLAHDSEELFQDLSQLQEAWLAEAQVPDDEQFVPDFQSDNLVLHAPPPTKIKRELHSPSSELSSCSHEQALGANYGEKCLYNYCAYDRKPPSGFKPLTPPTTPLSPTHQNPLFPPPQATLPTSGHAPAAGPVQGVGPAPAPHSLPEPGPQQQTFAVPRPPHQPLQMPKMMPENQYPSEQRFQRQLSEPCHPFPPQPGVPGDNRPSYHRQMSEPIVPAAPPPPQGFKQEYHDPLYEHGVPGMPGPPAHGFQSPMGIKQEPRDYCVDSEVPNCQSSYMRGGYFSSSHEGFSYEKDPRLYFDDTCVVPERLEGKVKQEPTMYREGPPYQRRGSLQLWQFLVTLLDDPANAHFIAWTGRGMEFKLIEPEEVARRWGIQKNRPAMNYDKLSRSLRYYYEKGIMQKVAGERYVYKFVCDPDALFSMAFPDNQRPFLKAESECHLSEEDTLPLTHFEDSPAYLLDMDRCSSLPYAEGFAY
Procedure, shortened: as §1

[3] = molecular target: HSF1 (Homo sapiens, UniProt Q00613 1-529); settings: protein: recombinant; tags: N-terminal GST; chain copies: 3; dsDNA, one strand shown
Chain of HSF1 (Q00613 whole entry): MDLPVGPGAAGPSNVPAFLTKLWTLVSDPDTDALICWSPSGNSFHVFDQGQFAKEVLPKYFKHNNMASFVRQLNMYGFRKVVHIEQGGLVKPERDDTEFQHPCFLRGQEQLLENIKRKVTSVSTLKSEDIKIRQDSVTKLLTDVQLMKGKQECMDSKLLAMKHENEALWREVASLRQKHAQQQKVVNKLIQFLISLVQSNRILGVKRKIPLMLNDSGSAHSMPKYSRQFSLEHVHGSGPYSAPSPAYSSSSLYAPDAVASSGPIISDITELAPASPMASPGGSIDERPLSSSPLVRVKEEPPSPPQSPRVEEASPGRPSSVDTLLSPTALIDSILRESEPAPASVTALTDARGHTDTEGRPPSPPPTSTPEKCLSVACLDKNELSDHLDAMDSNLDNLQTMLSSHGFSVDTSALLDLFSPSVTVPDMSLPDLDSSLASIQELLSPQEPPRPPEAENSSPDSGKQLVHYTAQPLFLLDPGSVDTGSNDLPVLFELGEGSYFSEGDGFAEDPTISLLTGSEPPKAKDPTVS
Procedure, shortened: as §1

[4] = molecular target: T2, SPIC (Homo sapiens, UniProt Q8N5J4 1-248); settings: protein: recombinant; tags: N-terminal GST; dsDNA, one strand shown
T2 sequence: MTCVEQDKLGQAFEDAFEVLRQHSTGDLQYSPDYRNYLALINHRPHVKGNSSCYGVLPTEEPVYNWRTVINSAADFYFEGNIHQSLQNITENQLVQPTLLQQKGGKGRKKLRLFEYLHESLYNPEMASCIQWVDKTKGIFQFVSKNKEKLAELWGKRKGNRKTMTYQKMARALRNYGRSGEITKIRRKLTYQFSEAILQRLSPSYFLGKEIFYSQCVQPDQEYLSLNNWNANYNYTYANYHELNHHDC
Procedure, shortened: as §1

[5] = molecular target: ELF4 (Homo sapiens, UniProt Q99607 1-663); settings: protein: recombinant; tags: N-terminal GST; dsDNA, one strand shown
Chain of ELF4 (Q99607 whole entry): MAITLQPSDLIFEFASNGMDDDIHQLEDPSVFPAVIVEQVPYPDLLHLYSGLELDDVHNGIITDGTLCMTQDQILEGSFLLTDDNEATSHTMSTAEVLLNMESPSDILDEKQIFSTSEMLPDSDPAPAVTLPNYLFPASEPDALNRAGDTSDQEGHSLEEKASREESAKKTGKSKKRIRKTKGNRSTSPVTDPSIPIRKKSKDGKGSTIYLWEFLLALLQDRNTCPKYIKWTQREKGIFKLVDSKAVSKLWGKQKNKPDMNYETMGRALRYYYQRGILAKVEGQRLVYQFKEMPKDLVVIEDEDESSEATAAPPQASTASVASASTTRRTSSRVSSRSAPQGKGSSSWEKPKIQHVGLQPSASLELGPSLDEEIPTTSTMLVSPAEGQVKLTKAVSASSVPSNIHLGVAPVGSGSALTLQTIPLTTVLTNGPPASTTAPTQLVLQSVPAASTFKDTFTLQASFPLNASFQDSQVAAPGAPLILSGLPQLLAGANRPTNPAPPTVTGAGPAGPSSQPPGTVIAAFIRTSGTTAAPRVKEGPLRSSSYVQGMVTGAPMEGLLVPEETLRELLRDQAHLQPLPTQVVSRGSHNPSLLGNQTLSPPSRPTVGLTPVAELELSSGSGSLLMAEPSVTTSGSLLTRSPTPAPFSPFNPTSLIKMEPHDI
Procedure, shortened: as §1

[6] = molecular target: T3, ELK4 (Homo sapiens, UniProt P28324-2 1-405); settings: protein: recombinant; tags: N-terminal GST; dsDNA, one strand shown
T3 sequence: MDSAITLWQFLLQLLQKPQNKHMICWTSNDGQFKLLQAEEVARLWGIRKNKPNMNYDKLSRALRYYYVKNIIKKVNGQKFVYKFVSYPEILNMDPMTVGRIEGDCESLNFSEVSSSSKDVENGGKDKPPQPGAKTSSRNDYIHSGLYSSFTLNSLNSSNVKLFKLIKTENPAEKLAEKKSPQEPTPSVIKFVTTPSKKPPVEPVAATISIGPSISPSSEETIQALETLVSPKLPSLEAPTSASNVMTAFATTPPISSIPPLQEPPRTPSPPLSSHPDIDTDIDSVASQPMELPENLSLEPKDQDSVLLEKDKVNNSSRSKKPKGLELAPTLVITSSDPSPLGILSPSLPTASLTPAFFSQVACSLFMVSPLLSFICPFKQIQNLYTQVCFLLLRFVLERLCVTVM
Procedure, shortened: as §1

[7] = molecular target: T4, ETV2 (Homo sapiens, UniProt O00321 1-342); settings: protein: recombinant; tags: N-terminal GST; dsDNA, one strand shown
T4 sequence: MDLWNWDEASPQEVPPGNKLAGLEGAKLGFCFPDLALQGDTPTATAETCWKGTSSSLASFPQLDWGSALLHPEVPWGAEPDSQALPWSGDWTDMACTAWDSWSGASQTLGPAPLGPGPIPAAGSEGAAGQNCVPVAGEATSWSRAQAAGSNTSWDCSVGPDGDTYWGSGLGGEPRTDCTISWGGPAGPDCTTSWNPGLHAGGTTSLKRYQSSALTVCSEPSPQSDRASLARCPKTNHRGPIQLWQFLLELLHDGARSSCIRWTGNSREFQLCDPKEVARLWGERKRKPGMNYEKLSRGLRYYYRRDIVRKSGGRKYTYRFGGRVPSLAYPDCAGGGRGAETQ
Procedure, shortened: as §1

[8] = molecular target: T5, ELF3 (Homo sapiens, UniProt P78545 1-371); settings: protein: recombinant; tags: N-terminal GST; dsDNA, one strand shown
T5 sequence: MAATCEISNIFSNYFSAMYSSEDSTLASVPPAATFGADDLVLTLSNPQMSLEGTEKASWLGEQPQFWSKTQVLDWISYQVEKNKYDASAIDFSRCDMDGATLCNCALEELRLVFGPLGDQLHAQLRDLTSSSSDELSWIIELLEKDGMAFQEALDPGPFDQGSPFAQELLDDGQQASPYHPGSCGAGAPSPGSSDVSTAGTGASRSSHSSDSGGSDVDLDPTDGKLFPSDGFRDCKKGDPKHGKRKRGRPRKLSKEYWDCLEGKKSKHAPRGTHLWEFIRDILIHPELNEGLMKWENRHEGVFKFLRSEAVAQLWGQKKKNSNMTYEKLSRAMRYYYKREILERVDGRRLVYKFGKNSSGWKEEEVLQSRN
Procedure, shortened: as §1

[9] = molecular target: CRX (Homo sapiens, UniProt O43186 1-299); settings: protein: recombinant; tags: N-terminal GST; dsDNA, one strand shown
Chain of CRX (O43186 whole entry): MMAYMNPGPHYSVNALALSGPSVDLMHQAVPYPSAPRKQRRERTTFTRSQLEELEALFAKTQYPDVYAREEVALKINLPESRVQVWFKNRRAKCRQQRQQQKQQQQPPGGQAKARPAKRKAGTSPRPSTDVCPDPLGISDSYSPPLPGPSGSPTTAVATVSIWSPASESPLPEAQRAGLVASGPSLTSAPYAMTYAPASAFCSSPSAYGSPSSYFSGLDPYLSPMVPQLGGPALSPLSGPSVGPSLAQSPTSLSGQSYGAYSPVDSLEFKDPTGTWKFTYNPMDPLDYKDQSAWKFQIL
Procedure, shortened: as §1

[10] = molecular target: ETV1 (Homo sapiens, UniProt P50549 1-477); settings: protein: recombinant; tags: N-terminal GST; dsDNA, one strand shown
Chain of ETV1 (P50549 whole entry): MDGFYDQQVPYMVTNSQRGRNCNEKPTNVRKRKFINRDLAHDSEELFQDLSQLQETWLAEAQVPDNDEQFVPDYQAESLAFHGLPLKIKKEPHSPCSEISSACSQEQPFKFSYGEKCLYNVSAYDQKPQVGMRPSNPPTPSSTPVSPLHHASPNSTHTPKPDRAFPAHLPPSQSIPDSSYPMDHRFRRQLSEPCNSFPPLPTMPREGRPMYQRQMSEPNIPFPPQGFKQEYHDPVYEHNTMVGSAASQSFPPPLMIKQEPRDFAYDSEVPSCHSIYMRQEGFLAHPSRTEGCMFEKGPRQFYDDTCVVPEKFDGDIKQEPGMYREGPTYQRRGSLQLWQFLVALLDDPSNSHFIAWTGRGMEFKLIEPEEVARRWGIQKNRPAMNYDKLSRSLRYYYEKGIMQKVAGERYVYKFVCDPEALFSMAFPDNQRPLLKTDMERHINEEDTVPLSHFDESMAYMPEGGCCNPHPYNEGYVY
Procedure, shortened: as §1

[11] = molecular target: T6, ERF (Homo sapiens, UniProt P50548 1-548); settings: protein: recombinant; tags: N-terminal GST; dsDNA, one strand shown
T6 sequence: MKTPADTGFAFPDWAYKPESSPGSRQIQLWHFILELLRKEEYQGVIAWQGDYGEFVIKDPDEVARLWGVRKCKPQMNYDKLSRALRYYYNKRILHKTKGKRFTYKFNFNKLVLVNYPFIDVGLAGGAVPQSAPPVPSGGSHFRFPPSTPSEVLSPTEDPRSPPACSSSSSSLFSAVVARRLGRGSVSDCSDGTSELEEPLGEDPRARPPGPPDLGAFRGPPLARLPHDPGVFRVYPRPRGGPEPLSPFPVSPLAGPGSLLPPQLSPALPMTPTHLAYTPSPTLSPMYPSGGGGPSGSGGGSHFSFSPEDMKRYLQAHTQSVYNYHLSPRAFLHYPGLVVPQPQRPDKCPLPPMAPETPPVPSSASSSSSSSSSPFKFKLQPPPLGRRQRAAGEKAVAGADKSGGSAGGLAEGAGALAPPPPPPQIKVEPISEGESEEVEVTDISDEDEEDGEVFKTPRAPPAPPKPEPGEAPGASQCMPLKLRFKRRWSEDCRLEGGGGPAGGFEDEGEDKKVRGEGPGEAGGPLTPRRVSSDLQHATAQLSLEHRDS
Procedure, shortened: as §1

[12] = molecular target: T7, ETV3L (Homo sapiens, UniProt Q6ZN32 1-361); settings: protein: recombinant; tags: N-terminal GST; dsDNA, one strand shown
T7 sequence: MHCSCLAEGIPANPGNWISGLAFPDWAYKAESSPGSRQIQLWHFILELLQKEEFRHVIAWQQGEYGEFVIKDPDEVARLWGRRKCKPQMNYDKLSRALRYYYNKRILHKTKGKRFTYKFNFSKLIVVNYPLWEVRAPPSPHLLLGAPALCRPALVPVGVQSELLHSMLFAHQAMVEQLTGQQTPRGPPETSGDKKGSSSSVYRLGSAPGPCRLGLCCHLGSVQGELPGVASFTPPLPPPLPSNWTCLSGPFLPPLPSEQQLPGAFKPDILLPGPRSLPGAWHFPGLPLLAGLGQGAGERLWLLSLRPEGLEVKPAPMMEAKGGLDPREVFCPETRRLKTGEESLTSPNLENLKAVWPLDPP
Procedure, shortened: as §1

[13] = molecular target: T8, ETS2 (Homo sapiens, UniProt P15036 1-469); settings: protein: recombinant; tags: N-terminal GST; dsDNA, one strand shown
T8 sequence: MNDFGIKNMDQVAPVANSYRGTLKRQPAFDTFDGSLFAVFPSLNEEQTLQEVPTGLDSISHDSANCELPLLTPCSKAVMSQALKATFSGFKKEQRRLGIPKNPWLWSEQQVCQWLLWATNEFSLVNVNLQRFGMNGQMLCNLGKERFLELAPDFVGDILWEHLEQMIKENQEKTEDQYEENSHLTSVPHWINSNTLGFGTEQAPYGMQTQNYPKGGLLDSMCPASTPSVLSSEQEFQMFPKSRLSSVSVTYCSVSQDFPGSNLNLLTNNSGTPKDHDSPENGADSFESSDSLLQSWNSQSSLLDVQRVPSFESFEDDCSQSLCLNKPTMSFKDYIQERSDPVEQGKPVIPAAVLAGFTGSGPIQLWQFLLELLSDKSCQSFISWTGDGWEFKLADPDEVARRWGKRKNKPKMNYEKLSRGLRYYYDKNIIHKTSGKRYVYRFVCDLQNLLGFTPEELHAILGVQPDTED
Procedure, shortened: as §1

[14] = molecular target: T9, SPDEF (Homo sapiens, UniProt O95238 1-335); settings: protein: recombinant; tags: N-terminal GST; dsDNA, one strand shown
T9 sequence: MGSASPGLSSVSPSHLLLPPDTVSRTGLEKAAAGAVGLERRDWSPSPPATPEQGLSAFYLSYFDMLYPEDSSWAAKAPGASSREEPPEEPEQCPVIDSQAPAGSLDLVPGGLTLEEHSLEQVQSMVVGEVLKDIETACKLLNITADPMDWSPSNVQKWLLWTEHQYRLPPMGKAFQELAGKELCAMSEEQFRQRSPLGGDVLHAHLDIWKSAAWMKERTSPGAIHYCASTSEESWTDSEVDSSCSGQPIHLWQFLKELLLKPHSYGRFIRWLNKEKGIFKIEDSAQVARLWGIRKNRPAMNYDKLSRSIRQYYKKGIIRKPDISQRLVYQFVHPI
Procedure, shortened: as §1

[15] = molecular target: T10, ETV7 (Homo sapiens, UniProt Q9Y603 1-341); settings: protein: recombinant; tags: N-terminal GST; dsDNA, one strand shown
T10 sequence: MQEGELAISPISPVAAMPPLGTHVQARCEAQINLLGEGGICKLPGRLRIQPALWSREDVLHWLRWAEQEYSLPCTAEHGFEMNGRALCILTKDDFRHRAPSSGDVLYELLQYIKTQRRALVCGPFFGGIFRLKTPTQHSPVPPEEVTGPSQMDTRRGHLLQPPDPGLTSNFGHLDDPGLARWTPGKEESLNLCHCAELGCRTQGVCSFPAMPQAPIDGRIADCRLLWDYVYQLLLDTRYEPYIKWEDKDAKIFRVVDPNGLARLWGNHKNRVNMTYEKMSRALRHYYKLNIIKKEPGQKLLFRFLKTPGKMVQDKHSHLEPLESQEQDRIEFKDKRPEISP
Procedure, shortened: as §1

[16] = molecular target: T11, ELF5 (Homo sapiens, UniProt Q9UKW6-2 1-255); settings: protein: recombinant; tags: N-terminal GST; dsDNA, one strand shown
T11 sequence: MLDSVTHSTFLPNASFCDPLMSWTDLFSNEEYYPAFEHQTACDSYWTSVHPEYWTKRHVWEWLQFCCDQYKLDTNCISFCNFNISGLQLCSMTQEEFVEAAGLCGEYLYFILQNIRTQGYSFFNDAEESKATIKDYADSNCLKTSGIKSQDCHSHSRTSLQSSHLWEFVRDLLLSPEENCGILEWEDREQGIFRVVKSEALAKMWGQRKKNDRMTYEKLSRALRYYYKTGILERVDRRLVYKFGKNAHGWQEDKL
Procedure, shortened: as §1

[17] = molecular target: T12, ETV3 (Homo sapiens, UniProt P41162-2 1-143); settings: protein: recombinant; tags: N-terminal GST; dsDNA, one strand shown
T12 sequence: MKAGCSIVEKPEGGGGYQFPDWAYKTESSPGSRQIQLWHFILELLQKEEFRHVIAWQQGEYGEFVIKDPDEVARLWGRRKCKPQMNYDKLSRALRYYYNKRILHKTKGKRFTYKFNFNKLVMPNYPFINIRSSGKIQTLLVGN
Procedure, shortened: as §1

[18] = molecular target: ETV6 (Homo sapiens, UniProt P41212 1-452); settings: protein: recombinant; tags: N-terminal GST; dsDNA, one strand shown
Chain of ETV6 (P41212 whole entry): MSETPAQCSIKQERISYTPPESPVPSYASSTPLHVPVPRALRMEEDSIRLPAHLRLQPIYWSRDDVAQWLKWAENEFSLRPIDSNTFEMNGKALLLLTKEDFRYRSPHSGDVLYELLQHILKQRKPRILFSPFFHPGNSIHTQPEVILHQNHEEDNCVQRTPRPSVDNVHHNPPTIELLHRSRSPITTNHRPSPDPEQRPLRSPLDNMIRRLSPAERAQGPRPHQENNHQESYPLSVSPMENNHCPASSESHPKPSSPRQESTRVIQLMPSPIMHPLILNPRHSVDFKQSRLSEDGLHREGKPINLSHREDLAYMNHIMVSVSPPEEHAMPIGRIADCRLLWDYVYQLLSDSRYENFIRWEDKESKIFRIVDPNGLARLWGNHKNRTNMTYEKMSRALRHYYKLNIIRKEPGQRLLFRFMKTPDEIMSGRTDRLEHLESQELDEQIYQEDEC
Procedure, shortened: as §1

Sequence: CAACTT
- binding signal [1]: 1.78 fold enrichment (6-mer frequency, TF over GST control)
- binding signal [2]: 1.58 fold enrichment (6-mer frequency, TF over GST control)
- binding signal [3]: 1.22 fold enrichment (6-mer frequency, TF over GST control)
- binding signal [4]: 1.77 fold enrichment (6-mer frequency, TF over GST control)
- binding signal [5]: 1.57 fold enrichment (6-mer frequency, TF over GST control)
- binding signal [6]: 1.65 fold enrichment (6-mer frequency, TF over GST control)
- binding signal [7]: 1.4 fold enrichment (6-mer frequency, TF over GST control)
- binding signal [8]: 1.61 fold enrichment (6-mer frequency, TF over GST control)
- binding signal [9]: 1.25 fold enrichment (6-mer frequency, TF over GST control)
- binding signal [10]: 1.54 fold enrichment (6-mer frequency, TF over GST control)
- binding signal [11]: 1.44 fold enrichment (6-mer frequency, TF over GST control)
- binding signal [12]: 1.51 fold enrichment (6-mer frequency, TF over GST control)
- binding signal [13]: 1.6 fold enrichment (6-mer frequency, TF over GST control)
- binding signal [14]: 1.49 fold enrichment (6-mer frequency, TF over GST control)
- binding signal [15]: 1.37 fold enrichment (6-mer frequency, TF over GST control)
- binding signal [16]: 1.61 fold enrichment (6-mer frequency, TF over GST control)
- binding signal [17]: 1.55 fold enrichment (6-mer frequency, TF over GST control)
- binding signal [18]: 1.62 fold enrichment (6-mer frequency, TF over GST control)
